From PubChem BioAssay
DT40 TDP1 CPT: growth inhibition of DT40 Tdp1-/-;hTDP1 cells with camptothecin (screen for TDP1 inhibitors) | chicken DT40 Tdp1-/-;hTDP1 cells + 20 nM CPT, ATP luminescence, 48 h | 420,000 tested, 12% active | Potency, µM (series often up to 46.2 µM), without a hit: top-dose activity change, negative = growth inhibition, usual class: inhibitors; also: potency is read from the fitted curve at half-maximal effect; nearly all actives have a fitted effect of over 55% in size
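Cell growth measured by CellTiter-Glo luminescence after a minimum 48 h, 37 C compound exposure with 20 nM CPT in Tdp1-knockout DT40 cells stably expressing hTDP1, seeded 400/well; qHTS titration format.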
RORgamma inh: inhibitors of mouse ROR gamma transcriptional activity. 310,000 tested, 5.4% active. P51450. Drosophila S2 Gal4-RORgamma UAS-luciferase reporter, 20 h. Potency, µM (titrated, usually from 53.6 µM), inactives show at the highest dose activity change, negative = inhibition, most hits filed as inhibitors; also: potency is read from the fitted curve at half-maximal effect; nearly all actives have a fitted effect of over 60% in size
Target sequence (P51450 whole entry, looked up, the tested form may be a part): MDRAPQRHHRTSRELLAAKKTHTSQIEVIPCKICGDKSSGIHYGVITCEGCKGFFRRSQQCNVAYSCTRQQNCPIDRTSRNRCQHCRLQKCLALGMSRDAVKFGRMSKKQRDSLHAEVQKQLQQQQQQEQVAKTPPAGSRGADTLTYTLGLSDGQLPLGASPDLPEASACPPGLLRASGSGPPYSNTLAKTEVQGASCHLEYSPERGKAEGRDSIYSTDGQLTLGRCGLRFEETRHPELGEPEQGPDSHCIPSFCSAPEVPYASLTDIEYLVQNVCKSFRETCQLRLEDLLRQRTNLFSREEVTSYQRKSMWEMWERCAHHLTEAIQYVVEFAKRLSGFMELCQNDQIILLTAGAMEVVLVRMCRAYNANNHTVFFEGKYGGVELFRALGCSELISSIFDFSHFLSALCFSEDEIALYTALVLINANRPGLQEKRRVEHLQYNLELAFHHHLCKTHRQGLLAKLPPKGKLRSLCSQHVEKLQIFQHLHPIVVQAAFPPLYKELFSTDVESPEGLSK
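Schneider cells (Drosophila), stable Gal4 DBD–ROR gamma + UAS-luc; 1 hr cmpd preincubation; Cu2+ induction 700 uM final; 20 hr ambient; luminescence.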
IL-1B inflam inh: blocks inflammasome-driven IL-1 beta release; 360,000 tested, 4.7% active; activity change, % at 57.5 µM; THP-1 LPS/ATP IL-1B secretion, AlphaLISA, 16 h; hits give low values; in the data active = activity change below about -50%; inconclusive = mostly about -30% to -49%
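THP-1 cells pretreated 1 hr with compounds (up to 57.5 uM final), then stimulated with LPS (250 ng/mL final) plus ATP (1.25 mM final); secreted IL-1B measured by AlphaLISA after 16 hr, decreased signal indicating inhibition.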
LDHA block: blocks human lactate dehydrogenase A; P00338; purified LDHA, NADH/diaphorase-resazurin fluorescence; hits give low values; activity change, % (values are at about 110 or 230 µM); 480,000 tested, 0.15% active; AID 1347041; in the data active = activity change below about -30%; inconclusive = mostly about -25% to -30%;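 also: plate controls were DMSO wells for no effect and wells without enzyme for full effect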
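Human LDH5 at 2 nM final in Tris HCl pH 7.4 with 0.06 mM NADH and 0.2 mM pyruvate, reacted 5 minutes at room temperature. Remaining NADH coupled via diaphorase/resazurin; resorufin fluorescence read at 0 and 20 minutes, normalized to enzyme-free and DMSO wells.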
Gal4-VP16 FLuc: inhibits Gal4-VP16 luciferase reporter, ROR gamma counter-screen | Drosophila S2 Gal4-VP16 UAS-luciferase, luminescence, 20 h | Potency, µM (highest dose often 53.6 µM), for inactives: at the top dose activity, negative = inhibition, most hits filed as inhibitors | 310,000 tested, 3.5% active | AID 2546;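 also: Gal4-VP16 expression switched on by copper sulfate through the metallothionein promoter; potency is read from the fitted curve at half-maximal effect; nearly all actives have a fitted effect of over 50% in size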
TDP1 cell noCPT: qHTS for Inhibitors of human tyrosyl-DNA phosphodiesterase 1 (TDP1): qHTS in cells in absence of CPT; DT40 Tdp1-/- hTDP1 cells, no CPT, ATP luminescence, 48 h; Potency, µM (series often up to 46.2 µM), for inactives: at the top dose activity change, negative = growth inhibition, hits mostly inhibitors; 420,000 tested, 15% active; AID 686978, 2013; also: potency is read from the fitted curve at half-maximal effect; nearly all actives have a fitted effect of over 55% in size
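Chicken DT40 Tdp1-/- cells stably complemented with human TDP1 were seeded at 400 cells/well with DMSO in place of 20 nM camptothecin. After compound pinning, cells grew at least 48 hr at 37 °C; viability read by CellTiter-Glo luminescence.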
* hit, by the source's call; ? = inconclusive; . = not tested or not shown. Shown are actives, neighbours in structure and some others; about 18% of the full set was active somewhere. Unless noted, calls follow the shape of the dose curve; as a rule, active = well fitted curve in the direction sought with a large enough effect; inconclusive = small, poorly fitted or top-dose-only effect, or another doubt; inactive = no such curve, though single readings can be large; an effect the other way counts as inactive or inconclusive. Unless noted, % is scaled to controls: 0 for no effect and ±100 for the full control effect.

SMILES	DT40 TDP1 CPT	RORgamma inh	IL-1B inflam inh	LDHA block	Gal4-VP16 FLuc	TDP1 cell noCPT
O=C(c1ccccc1)N1CCN(C(=O)c2[nH]c3ccccc3c2Cl)CC1	.	.	.	4	.	.
COc1cccc(-c2cc3nc(Nc4ccc(OC)c(OC)c4)n(C)c(=O)c3s2)c1	?	.	?	5	.	?
CC1(C)CC(NC(=S)Nc2ccc(F)c(Cl)c2)CC(C)(C)N1	.	.	.	2	.	.
COc1ccc(CNC(=O)c2ccc3c(c2)CCN3S(=O)(=O)c2ccc(C)cc2)cc1	10µM*	.	.	-1	.	13µM*
CCC(Sc1nc2ccsc2c(=O)n1-c1ccc(Cl)c(C)c1)C(=O)NCc1ccco1 (stereo unspecified)	?	?	-71*	-5	25%	?
Cc1cccc(NC(=O)Cn2cnc3c2c(=O)n(C)c(=O)n3C)c1C	.	.	.	8	.	.
O=C(Nc1ccc(-c2ccccc2)cc1)c1ccccc1Cl	.	.	.	1	.	.
CCOC(=O)c1ccc(N2Cc3ccccc3C2=NC(=O)c2cccs2)cc1	18µM*	-12%	61	-1	-5%	?
Clc1ccc(Cn2c(/C=C/c3ccco3)nc3ccccc32)cc1	?	?	-94*	-7	?	?
Cc1occc1C(=O)N/N=C/C=C/c1ccc(N(C)C)cc1	?	2.8µM*	-8	4	3.2µM*	?
Cc1ncc(COC(=O)C(C)C)c2cc(-c3nc(-c4ccccc4F)no3)c(=O)oc12	.	.	.	3	.	.
COc1ccc(CCNc2ncnc3c2nnn3C)cc1	16µM*	.	.	-1	.	21µM*
COc1cccc(/C=C/C(=O)c2ccc(OC(F)F)cc2OC(F)F)c1OC	.	.	.	14	.	.
Cc1cccc(NC(=O)C(=O)NCc2ccccn2)c1	-11%	-12%	-24	1	2%	-18%
COc1ccc(C(=O)Nc2nc3cc4c(cc3s2)OCCO4)c(OC)c1	?	0.028µM*	?	0	0.4µM*	?
Fc1ccccc1-c1nc(NCCCN2CCOCC2)c2ccccc2n1	?	30%	-16	-4	-7%	?
COc1cccc(Cn2c(=O)c(-c3cc(F)cc(F)c3)nc3cnc(N4CCNCC4)nc32)c1	?	2.8µM*	.	.	?	?
Cc1ccc(Cn2c(CN3CCOCC3)nc3ccccc32)cc1	.	.	.	-8	.	.
COc1ccccc1CCN[C@H]1CS(=O)(=O)C[C@@H]1S(=O)(=O)c1ccc(F)cc1	.	.	.	-13	.	.
Oc1ccc(CCNc2ncnc3ccc(Cl)cc23)cc1	2.6µM*	?	46	1	6.3µM*	2.3µM*
Oc1ccccc1-c1n[nH]c(=S)n1Cc1ccccc1	8%	11µM*	7	2	-28%	-8%
Cn1c(SCC(=O)NNC(=O)Cc2ccccc2)nc2ccccc2c1=O	21µM*	9%	-11	-1	-11%	13µM*
COc1cc(OC)cc(C(=O)/C(=C\c2ccco2)c2nc3ccccc3o2)c1	.	.	.	10	.	.
CCCn1c(-n2nc(CC)cc2CC)nc2c1c(=O)n(CC(N)=O)c(=O)n2C	.	.	.	-2	.	.
N#Cc1ccc(OCCOC(=O)CCc2ccc3ccccc3n2)cc1	.	.	.	-6	.	.
SMILES	DT40 TDP1 CPT	RORgamma inh	IL-1B inflam inh	LDHA block	Gal4-VP16 FLuc	TDP1 cell noCPT
COc1ccc2oc(=O)c(-c3nc4ccc(C)cc4[nH]3)cc2c1	1µM*	.	.	-1	.	1.5µM*
CCN(Cc1ccccc1)C(=O)c1cc(COc2c(F)cccc2F)on1	?	44%	?	-6	-4%	?
CC(c1nccs1)N(C)C(=O)CCc1nnc(-c2ccc(-c3ccccc3)cc2)o1 (stereo unspecified)	15µM*	-5%	?	-8	-5%	-85%
CN(CCc1noc(COc2cccc(C(F)(F)F)c2)n1)C(=O)c1cccc(Cl)c1	.	.	.	-4	.	.
CC1CCCCN1C(=O)CSc1nc(C2CC2)nc2c1cnn2-c1ccccc1 (stereo unspecified)	?	1%	-91*	-12	7%	?
O=S(=O)(NCc1ccccc1)c1ccc(Br)c2nsnc12	4%	17%	-72*	21	2%	-26%
COc1ccc(/C=N/Nc2ccc([N+](=O)[O-])cc2)cc1O	?	?	-66*	-5	7%	?
O=C(Cn1nnc(-c2ccc(CN3CCOCC3)cc2)n1)N(c1ccccc1)c1ccccc1	18µM*	31%	8	-3	6%	21µM*
Cc1ccccc1-c1csc(=S)[nH]1	.	.	.	-3	.	.
Cc1ccc(S(=O)(=O)N2CCN(C(=O)c3cc4c(s3)CCC(C)C4)CC2)cc1 (stereo unspecified)	?	.	6	-10	.	16µM*
c1ccc2c(-c3c[nH]c4ccccc34)c3ccccc3nc2c1	?	-18%	-19	1	-14%	16µM*
Cc1ccc(-n2cc(C(=O)c3ccc4ccccc4c3O)cn2)cc1	-17%	-18%	7	3	2%	-25%
CCONC(=O)CC1Sc2ccc(C(F)(F)F)cc2NC1=O (stereo unspecified)	.	.	.	1	.	.
Cc1cc(=O)n2c3ccccc3nc2n1CC(=O)c1ccccc1	.	.	.	11	.	.
COc1ccc(NC(=O)CN(C)C(=O)c2cn(-c3ccccc3)nc2-c2ccc(OC)cc2)cc1	?	.	-18	-10	.	?
CS(=O)(=O)N(Cc1ccco1)Cc1ccccc1Cl	-18%	-9%	-3	0	0%	-7%
Cc1ccc(N2CCN(C(=O)c3cc4ccccc4oc3=O)CC2)cc1Cl	.	.	.	-5	.	.
O=C(OC1CCc2ccccc2C1=O)c1ccccc1O (stereo unspecified)	23µM*	?	10	11	4%	16µM*
